What all share (test): yeast three-hybrid, YBZ-1, SC-Leu-His + 0.5 mM 3-AT, 4 days
Settings in all cases: tags: N-Gal4 AD-HA kept; label: inside an RPR1-promoter hybrid RNA with tandem MS2 sites; ssRNA

Assay [1] addresses PUM1 PUF domain R7-KGV (Homo sapiens, UniProt Q14671 828-1176, S1079K;N1080G;E1083V). In outline:
(§1)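 Sequencing with Illumina followed PCR amplification of the repeat regions from transformants grown four days on SC-Leu (input) or SC-Leu-His + 0.5 mM 3-AT (selection). The transformants were strain YBZ-1 with a LexA–MS2 coat fusion and a HIS3 reporter, carrying Pumilio-1 PUF domain libraries and matching RNA elements. The interaction score is the log change in variant frequency from input to selection, computed in log2 with a pseudocount of 1 for absent variants.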

Assay [2] addresses PUM1 PUF domain R4-EHT (Homo sapiens, UniProt Q14671 828-1176, N971E;Q975T). In outline: as §1
Assay [3] addresses PUM1 PUF domain R5-RFN (Homo sapiens, UniProt Q14671 828-1176, C1007R;R1008F;Q1011N). An outline of the steps: as §1
Assay [4] has as its target PUM1 PUF domain R5-GWY (Homo sapiens, UniProt Q14671 828-1176, C1007G;R1008W;Q1011Y). An outline of the steps: as §1
Assay [5] deals with PUM1 PUF domain R5-SVV (Homo sapiens, UniProt Q14671 828-1176, C1007S;R1008V;Q1011V). An outline of the steps: as §1
Assay [6] concerns the target PUM1 PUF domain R5-DFS (Homo sapiens, UniProt Q14671 828-1176, C1007D;R1008F;Q1011S). In outline: as §1
In assay [7] the target is PUM1 PUF domain R3-TWD (Homo sapiens, UniProt Q14671 828-1176, C935T;R936W;Q939D). In outline:
as §1

Assay [8] concerns the target PUM1 PUF domain R3-WWS (Homo sapiens, UniProt Q14671 828-1176, C935W;R936W;Q939S). An outline of the steps: as §1
The target in assay [9] is PUM1 PUF domain R3-YRW (Homo sapiens, UniProt Q14671 828-1176, C935Y;Q939W). In outline: as §1
The target in assay [10] is PUM1 PUF domain R8-WFR (Homo sapiens, UniProt Q14671 828-1176, N1122W;Y1123F;Q1126R). In outline: as §1
PUM1 PUF domain R8-WFR, sequence (Q14671 828-1176 N1122W/Y1123F/Q1126R): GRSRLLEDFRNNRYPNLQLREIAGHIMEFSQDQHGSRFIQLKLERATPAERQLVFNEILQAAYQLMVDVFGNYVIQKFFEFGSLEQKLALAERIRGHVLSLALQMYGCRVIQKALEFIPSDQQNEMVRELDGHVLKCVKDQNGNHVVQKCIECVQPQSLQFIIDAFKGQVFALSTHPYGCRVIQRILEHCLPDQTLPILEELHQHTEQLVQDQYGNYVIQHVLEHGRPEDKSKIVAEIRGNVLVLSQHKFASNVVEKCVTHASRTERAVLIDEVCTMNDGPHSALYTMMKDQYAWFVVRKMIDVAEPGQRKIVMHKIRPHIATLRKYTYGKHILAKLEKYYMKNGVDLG
Assay [11] has as its target T1, PUM1 PUF domain R6-WHR (Homo sapiens, UniProt Q14671 828-1176, N1043W;Y1044H;Q1047R).
T1 sequence: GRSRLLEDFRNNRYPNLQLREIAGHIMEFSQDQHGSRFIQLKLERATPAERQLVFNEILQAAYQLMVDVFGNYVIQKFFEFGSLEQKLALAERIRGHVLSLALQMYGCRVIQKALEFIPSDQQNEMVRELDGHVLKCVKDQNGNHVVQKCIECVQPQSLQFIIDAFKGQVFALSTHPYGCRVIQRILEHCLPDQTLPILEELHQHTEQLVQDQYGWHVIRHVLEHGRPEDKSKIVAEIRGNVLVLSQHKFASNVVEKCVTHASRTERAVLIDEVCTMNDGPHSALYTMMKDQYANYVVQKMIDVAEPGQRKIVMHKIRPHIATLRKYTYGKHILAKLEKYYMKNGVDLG
In outline:
as §1

The target of assay [12] is PUM1 PUF domain R3-CRI (Homo sapiens, UniProt Q14671 828-1176, Q939I). An outline of the steps: as §1
Assay [13] addresses PUM1 PUF domain R3-TRT (Homo sapiens, UniProt Q14671 828-1176, C935T;Q939T). An outline of the steps: as §1
Assay [14] has as its target PUM1 PUF domain R1-NYV (Homo sapiens, UniProt Q14671 828-1176, S863N;R864Y;Q867V). An outline of the steps:
as §1

In assay [15] the target is PUM1 PUF domain R1-RKL (Homo sapiens, UniProt Q14671 828-1176, S863R;R864K;Q867L). In outline:
as §1

Assay [16] addresses PUM1 PUF domain R1-KWS (Homo sapiens, UniProt Q14671 828-1176, S863K;R864W;Q867S). An outline of the steps: as §1
Assay [17] concerns the target PUM1 PUF domain R8-HHP (Homo sapiens, UniProt Q14671 828-1176, N1122H;Y1123H;Q1126P). An outline of the steps: as §1
Assay [18] addresses PUM1 PUF domain R3-RSD (Homo sapiens, UniProt Q14671 828-1176, C935R;R936S;Q939D). In outline:
as §1

Assay [19] deals with PUM1 PUF domain R2-SIP (Homo sapiens, UniProt Q14671 828-1176, N899S;Y900I;Q903P). An outline of the steps: as §1

We go through twelve sequences from publication PMC8384837, “Expanding the binding specificity for RNA recognition by a PUF domain”.

PUM1 PUF domain R5-RFN, sequence (Q14671 828-1176 C1007R/R1008F/Q1011N): as the sequence (Q14671 828-1176 N1122W/Y1123F/Q1126R) above, with C180R, R181F, Q184N, W295N, F296Y, R299Q counted along it
PUM1 PUF domain R3-WWS, sequence (Q14671 828-1176 C935W/R936W/Q939S): as the sequence (Q14671 828-1176 N1122W/Y1123F/Q1126R) above, with C108W, R109W, Q112S, W295N, F296Y, R299Q counted along it
PUM1 PUF domain R3-TWD, sequence (Q14671 828-1176 C935T/R936W/Q939D): as the sequence (Q14671 828-1176 N1122W/Y1123F/Q1126R) above, with C108T, R109W, Q112D, W295N, F296Y, R299Q counted along it
PUM1 PUF domain R1-NYV, sequence (Q14671 828-1176 S863N/R864Y/Q867V): as the sequence (Q14671 828-1176 N1122W/Y1123F/Q1126R) above, with S36N, R37Y, Q40V, W295N, F296Y, R299Q counted along it
PUM1 PUF domain R5-GWY, sequence (Q14671 828-1176 C1007G/R1008W/Q1011Y): as the sequence (Q14671 828-1176 N1122W/Y1123F/Q1126R) above, with C180G, R181W, Q184Y, W295N, F296Y, R299Q counted along it
PUM1 PUF domain R7-KGV, sequence (Q14671 828-1176 S1079K/N1080G/E1083V): as the sequence (Q14671 828-1176 N1122W/Y1123F/Q1126R) above, with S252K, N253G, E256V, W295N, F296Y, R299Q counted along it
PUM1 PUF domain R8-HHP, sequence (Q14671 828-1176 N1122H/Y1123H/Q1126P): as the sequence (Q14671 828-1176 N1122W/Y1123F/Q1126R) above, with W295H, F296H, R299P counted along it
PUM1 PUF domain R3-RSD, sequence (Q14671 828-1176 C935R/R936S/Q939D): as the sequence (Q14671 828-1176 N1122W/Y1123F/Q1126R) above, with C108R, R109S, Q112D, W295N, F296Y, R299Q counted along it
PUM1 PUF domain R4-EHT, sequence (Q14671 828-1176 N971E/Q975T): as the sequence (Q14671 828-1176 N1122W/Y1123F/Q1126R) above, with N144E, Q148T, W295N, F296Y, R299Q counted along it

Consider “GGCUAGAACUAGUGGAUCCCCCGGCGCCCGGCGGCUCGAGCCCGGGUAAGUUUAAAUAGUCUGCAUGCCGCCGGGCGCCAUGCCUGCAGGUCGACUCUAGAAAACAUG”, for which the binding signal in [1] is 3.27 log2 enrichment (interaction score).
Take “GGCUAGAACUAGUGGAUCCCCCGGCGCCCGGCGGCUCGAGCCCGGGUAAGUGUAUAUAGUCUGCAUGCCGCCGGGCGCCAUGCCUGCAGGUCGACUCUAGAAAACAUG”: the binding signal in assay [2] is 2.46 log2 enrichment (interaction score).
As to “GGCUAGAACUAGUGGAUCCCCCGGCGCCCGGCGGCUCGAGCCCGGGUAAGUGUGAAUAGUCUGCAUGCCGCCGGGCGCCAUGCCUGCAGGUCGACUCUAGAAAACAUG”, the results for the binding signal in assay [3], in assay [4] and in assay [5] were 3.16 log2 enrichment (interaction score), 2.71 log2 enrichment (interaction score) and 3.44 log2 enrichment (interaction score), respectively.
Take “GGCUAGAACUAGUGGAUCCCCCGGCGCCCGGCGGCUCGAGCCCGGGUAAGUGUUAAUAGUCUGCAUGCCGCCGGGCGCCAUGCCUGCAGGUCGACUCUAGAAAACAUG”: the binding signal in assay [3] is 3.08 log2 enrichment (interaction score); in assay [6] it was 5.63 log2 enrichment (interaction score).
Regarding “GGCUAGAACUAGUGGAUCCCCCGGCGCCCGGCGGCUCGAGCCCGGGUAAGUGUAAGUAGUCUGCAUGCCGCCGGGCGCCAUGCCUGCAGGUCGACUCUAGAAAACAUG”, the binding signal was 2.42 log2 enrichment (interaction score) in [7], 5.24 log2 enrichment (interaction score) in [8] and 4.4 log2 enrichment (interaction score) in assay [9].
In the case of “GGCUAGAACUAGUGGAUCCCCCGGCGCCCGGCGGCUCGAGCCCGGGUAAGUGUAAAUAGUCUGCAUGCCGCCGGGCGCCAUGCCUGCAGGUCGACUCUAGAAAACAUG”, the binding signal in assay [8] is 2.73 log2 enrichment (interaction score); in assay [10], 4.29 log2 enrichment (interaction score); in assay [11], 3.96 log2 enrichment (interaction score); in assay [5] it was 0.43 log2 enrichment (interaction score); in assay [12], 3.93 log2 enrichment (interaction score); in assay [13] it was 4.01 log2 enrichment (interaction score).
Turning to “GGCUAGAACUAGUGGAUCCCCCGGCGCCCGGCGGCUCGAGCCCGGGUAAGUGUAAAUUGUCUGCAUGCCGCCGGGCGCCAUGCCUGCAGGUCGACUCUAGAAAACAUG”, the binding signal in assay [14] is 3.91 log2 enrichment (interaction score); in assay [15] it was 2.52 log2 enrichment (interaction score); in assay [16], 3.62 log2 enrichment (interaction score).
In the case of “GGCUAGAACUAGUGGAUCCCCCGGCGCCCGGCGGCUCGAGCCCGGGUAAGCGUAAAUAGUCUGCAUGCCGCCGGGCGCCAUGCCUGCAGGUCGACUCUAGAAAACAUG”, in assay [10], the binding signal was 4.73 log2 enrichment (interaction score).
Take “GGCUAGAACUAGUGGAUCCCCCGGCGCCCGGCGGCUCGAGCCCGGGUAAGGGUAAAUAGUCUGCAUGCCGCCGGGCGCCAUGCCUGCAGGUCGACUCUAGAAAACAUG”: in assay [17], the binding signal is 2.56 log2 enrichment (interaction score).
Take “GGCUAGAACUAGUGGAUCCCCCGGCGCCCGGCGGCUCGAGCCCGGGUAAGUGUAAUUAGUCUGCAUGCCGCCGGGCGCCAUGCCUGCAGGUCGACUCUAGAAAACAUG”: the binding signal in assay [18] was 3.6 log2 enrichment (interaction score); in assay [13], 1.8 log2 enrichment (interaction score).
With “GGCUAGAACUAGUGGAUCCCCCGGCGCCCGGCGGCUCGAGCCCGGGUAAGUGUAAAGAGUCUGCAUGCCGCCGGGCGCCAUGCCUGCAGGUCGACUCUAGAAAACAUG”, in assay [19], the binding signal was 3.71 log2 enrichment (interaction score).
Take “GGCUAGAACUAGUGGAUCCCCCGGCGCCCGGCGGCUCGAGCCCGGGUAAGUGUAAAUCGUCUGCAUGCCGCCGGGCGCCAUGCCUGCAGGUCGACUCUAGAAAACAUG”: the binding signal in assay [16] was 3.87 log2 enrichment (interaction score).
